PubChem BioAssay AID925 (National Center for Advancing Translational Sciences (NCATS), 2007)
Several values for one entry are separate records, joined by “and”; a condition that tells them apart may be missing. Equal entries are not always repeated. Among all 65,000 compounds or so, about 40 (0.06%) were called active. Calls come from the whole dose curve; as a rule, active = well fitted activation curve with a large enough effect; inconclusive = small, poorly fitted or top-dose-only effect; inactive = flat fitted curve, though single readings scatter. Shown is part of a subset that was picked to be rich in actives.

assay: qHTS Assay for Modulators of Hemoglobin Beta Chain Splicing; conditions: HBB splicing reporter cell assay, EGFP reporter with mutant IVS2-654 intron; Potency: activation; series mostly up to 46.1 µM; activation: at the top concentration; note: 0% is about no effect
Method in brief: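 HeLa cells stably expressing EGFP interrupted by mutant beta-globin intron 2 (IVS2-654), 500/well in 2% FCS. Treated with compound for 2 days at 37C. Splicing correction scored as total well GFP intensity (488 nm excitation, 500-520 nm emission); 500 nM antisense PNA served as control.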

| SMILES | activation |
| --- | --- |
| CO[C@H]1COC(=O)CCC[C@@H](C)[C@H](OC)COC(=O)[C@@H](C)NC(=O)C/C=C\[C@@H]1C | 1.62% [at 9.22 µM, normalised to 500 nM splice-correcting PNA] (inactive) |
| Cc1nc2cnc(N3CCNCC3)nc2n(Cc2ccc(F)cc2)c1=O | -0.46% (inactive) |
| O=C1C[C@@H](O)[C@@H](O)[C@H]2[C@@H]3C(=O)N(Cc4ccc5c(c4)OCO5)C(=O)[C@@H]3CC[C@H]12 | 3.01% [at 9.22 µM, normalised to 500 nM splice-correcting PNA] (inactive) and 2.86% [at 9.22 µM, normalised to 500 nM splice-correcting PNA] (inactive) |
| O=C(c1cccc(F)c1)N1CCC2(CCCN(Cc3ccncc3)C2)CC1 | 0.183% (inactive) |
| COc1ccc(NC(=O)N2CC3(CCN(C(=O)c4cccn4C)CC3)C2)cc1 | 3.19% (inactive) |
| Cc1ccccc1-c1nc(N(C)Cc2ccco2)c2ccccc2n1 | -0.212% (inactive) |
| COc1ccc(/C=C/NC(=O)Cc2ccc(OC)c(OC)c2)cc1 | 1.47% [at 9.22 µM, normalised to 500 nM splice-correcting PNA] (inactive) and 0.37% [at 9.22 µM, normalised to 500 nM splice-correcting PNA] (inactive) |
| CCCn1c(C)nc2c(NCCCCN(CC)CC)nc(C)nc21 | -0.385% (inactive) |
| O=C(c1cnccn1)N1CCC2(CCN(Cc3cc(C(F)(F)F)cc(C(F)(F)F)c3)CC2)CC1 | -0.133% (inactive) |
| Cc1cc(C)cc(N)c1 | -0.0718% (inactive) |
| COC(=O)[C@@H]1CC[C@H](C)[C@@H](c2ccc(C)cc2)N1C(=O)c1ccc(/C=N\OC[C@@H](O)COCc2ccco2)cc1 | -0.0134% [at 9.22 µM, normalised to 500 nM splice-correcting PNA] (inactive) |
| COc1ccc(-c2nc3cnc(OC)nc3n(Cc3ccc(F)cc3)c2=O)cc1 | -0.0985% (inactive) |
| FC(F)(F)c1ccccc1-c1nc(-n2ccnc2)c2ccccc2n1 | -0.152% (inactive) |
| ClC(Cl)(Cl)C(N1CCN(c2ccccc2)CC1)N1CCN(c2ccccc2)CC1 | 3.1% [at 9.22 µM, normalised to 500 nM splice-correcting PNA] (inactive) |
| COC(=O)[C@@]1(Cc2ccc(OC)cc2)[C@H]2c3cc(C(=O)N4CCCC4)n(Cc4ccc(C(F)(F)F)nc4)c3C[C@H]2CN1C(=O)c1ccccc1 | 0.0479% (inactive) |
| O=C(c1csnn1)N1CCC[C@@]2(CCN(Cc3nccs3)C2)C1 | 1.83% (inactive) |
| CO[C@H]1COC(=O)C/C=C\[C@H](C)COC(=O)[C@@H](OCc2ccccc2)/C=C\[C@@H]1C | 1.62% [at 9.22 µM, normalised to 500 nM splice-correcting PNA] (inactive) |
| CC/C=C/C/C=C/C/C=C/CCCCCCCC(=O)OCC | 0.885% (inactive) |
| Cn1c(=O)n2n(c1=O)[C@H]1[C@H](O)[C@H]3O[C@H]3C(=O)[C@H]1CC2 | 0.301% [at 9.22 µM, normalised to 500 nM splice-correcting PNA] (inactive) |
| O=C(Nc1cccc(F)c1)N1CC2(CCN(C(=O)c3cnccn3)CC2)C1 | -0.736% (inactive) |
| CCON=C1C(C)(C)C(C)(C)C(C)(C)C1(C)C | 1.16% [at 9.22 µM, normalised to 500 nM splice-correcting PNA] (inactive) |
| COc1ccc(COC(=O)N/N=C2/C[C@@H](O)[C@@H](O)[C@@H]3[C@@H]4C(=O)N([C@@H](C)c5ccccc5)C(=O)[C@H]4CC[C@@H]23)cc1 | 0.743% [at 9.22 µM, normalised to 500 nM splice-correcting PNA] (inactive) |

| SMILES | activation |
| --- | --- |
| O=C(O)[C@@H](S)[C@H](S)C(=O)O | -1.17% [at 9.22 µM, normalised to 500 nM splice-correcting PNA] (inactive) |
| O=C(c1ccncc1)N1CCC2(CCCN(C(c3ccccc3)c3ccccc3)C2)CC1 | 0.276% (inactive) |
| CCCn1c(-c2ccc(F)cc2)nc2c(NCC3CCCN3CC)nc(C)nc21 (stereo not given) | 0.529% (inactive) |
| O=Cc1c(Cl)cccc1Cl | -1.03% (inactive) |
| COCCn1c(=O)c(-c2ccccc2)nc2cnc(N3CCOCC3)nc21 | 0.139% (inactive) |
| CC(C)(O/N=C(\C(=O)N[C@@H]1C(=O)N2C(C(=O)[O-])=C(C[n+]3ccccc3)CS[C@@H]12)c1csc(N)n1)C(=O)O | -0.237% [at 20.6 µM, normalised to 500 nM splice-correcting PNA] (inactive) |
| C=CC(=C)CCC=C(C)C | 0.0276% (inactive) |
| CCCCC/C=C/C=C/C=O | 1.32% (inactive) |
| CC(C)=CCC/C(C)=C/CO/N=C1/C[C@@H](O)[C@@H](O)[C@@H]2[C@@H]3C(=O)N(C(C)(C)C)C(=O)[C@H]3CC[C@H]12 | -1.71% [at 9.22 µM, normalised to 500 nM splice-correcting PNA] (inactive) |
| CC(=O)OCC(COC(C)=O)OC(C)=O | 1.19% (inactive) |
| CCn1ccnc1C[C@@H]1COc2ccccc2O1 | 1.64% (inactive) |
| COC(=O)[C@@]1(Cc2ccc(OC)cc2)[C@H]2c3cc(C(=O)N4CCCC4)n(Cc4ccc(OC(F)(F)F)cc4)c3C[C@H]2CN1C(=O)c1ccccc1 | 0.6% (inactive) |
| Cc1noc(C)c1-c1nccc(N2CCOCC2)n1 | -1.02% (inactive) |
| Cc1cccc(C(=O)O)c1[N+](=O)[O-] | -0.133% (inactive) |
| c1ccc2c(c1)-c1ccccc1C2N1CC2CCC(CC2)C1 | 3.26% [at 9.22 µM, normalised to 500 nM splice-correcting PNA] (inactive) |
| O=C(O)[C@@H](O)Cc1ccccn1 | 2.62% [at 9.22 µM, normalised to 500 nM splice-correcting PNA] (inactive) |
| COc1ccc(CNc2ncnc3ccc(-c4cccnc4)cc23)c(OC)c1 | -0.216% (inactive) |
| CN(C)C(=O)/N=N\C(=O)N(C)C | 0.247% (inactive) |
| COc1cccc(Cn2c(=O)cnc3cncnc32)c1 | 4.4% (inactive) |
| O=C(O)CCCCC(=O)O | -0.164% (inactive) |
| COc1ccc(-c2nc3cnc(Oc4ccccc4)nc3n(Cc3cccs3)c2=O)cc1 | 0.4% (inactive) |
| CCCCNc1nc(C)nc2c1nc(-c1ccccc1)n2CCCCN(CC)CC | -0.934% (inactive) |

| SMILES | activation |
| --- | --- |
| O=C(O)c1nccnc1C(=O)Nc1ccc(Br)cn1 | -1.21% (inactive) |
| O=S(=O)(O)c1ccc(O)c2ncccc12.O=S(=O)(O)c1ccc(O)c2ncccc12.[Zn] | 0.245% [at 9.22 µM, normalised to 500 nM splice-correcting PNA] (inactive) |
| Cc1c(O)c(Br)c(C)c(O)c1Br (tested in a mixture with another compound) | 3.36% [at 9.22 µM, normalised to 500 nM splice-correcting PNA] (inactive) |
| O=C(Cl)c1ccccc1[N+](=O)[O-] | -0.267% (inactive) |
| CN(C)CCCn1c2ccccc2c2cnccc21 | 4.04% [at 9.22 µM, normalised to 500 nM splice-correcting PNA] (inactive) |
| NC1(C(=O)OCc2ccccc2)CCCC1 | 1.82% [at 9.22 µM, normalised to 500 nM splice-correcting PNA] (inactive) |
| BrC1C(Br)C(Br)C(Br)C(Br)C1Br (stereo not given) | -0.892% (inactive) |
| CC[C@H](c1ccccc1)c1cc(C(C)(C)C)cc(C(C)(C)C)c1O | -0.113% [at 9.22 µM, normalised to 500 nM splice-correcting PNA] (inactive) |
| COc1cccc([C@H]2Oc3ccc(OC)cc3/C(=N\OCC[C@@H]3C=C[C@H](OC(C)=O)[C@H](COC(C)=O)O3)[C@@H]2O)c1 | -1.11% [at 9.22 µM, normalised to 500 nM splice-correcting PNA] (inactive) |
| CC1=C(C(=O)OCc2ccccc2)C(c2ccc(C(F)(F)F)cc2)NC(=O)N1CCCCCC(=O)O (stereo not given) | -0.181% (inactive) |
| COc1ccc(CNc2ncncc2-c2ccccc2C)c(OC)c1 | -1.22% (inactive) |
| CC(C)[C@@H](CC(=O)N[C@@H]1CCNC[C@H]1C(=O)N[C@H](CC(=O)N[C@@H](CCC(=O)O)CC(=O)O)Cc1ccccc1)NC(=O)C[C@H](CO)NC(=O)[C@@H]1CNCC[C@H]1N | 2.36% (inactive) |
| Cc1c2c(nc3ccccc13)-c1cccc(=O)n1C2 | 1.36% (inactive) |
| O=C(c1cnccn1)N1CCC[C@@]2(CCN(Cc3ccncc3)C2)C1 | 3.89% (inactive) |
| COc1ncc2nc(-c3ccc(Cl)cc3)c(=O)n(-c3ccccc3)c2n1 | 0.498% (inactive) |
| CC(C)c1ccc2c([Si](C)(C)C)c3c(nc2c1)-c1cccc(=O)n1C3 | 0.415% (inactive) |
| c1ccc(CNc2ncncc2-c2cccnc2)cc1 | -0.097% (inactive) |
| O=c1c(-c2ccc(F)c(F)c2)nc2cncnc2n1-c1ccccc1 | 2.55% (inactive) |
| CC[C@@H]1Cc2cc(O)ccc2C2=C1c1ccc(O)cc1C[C@H]2CC | 0.516% (inactive) |
| O=S(=O)(c1ccccc1)N1CCC2(CC1)CN(Cc1nccs1)C2 | 1.28% (inactive) |
| COC(=O)[C@@H]1CC[C@H](C)[C@@H](c2ccc(C)cc2)N1C(=O)c1ccc(/C=N\O[C@@H](C)c2cn([C@H](CO)Cc3ccccc3)nn2)cc1 | 0.582% [at 9.22 µM, normalised to 500 nM splice-correcting PNA] (inactive) and -0.794% [at 9.22 µM, normalised to 500 nM splice-correcting PNA] (inactive) |
